Screens as filed in PubChem.
Pf growth 48h: inhibits P. falciparum growth in the first generation, 48 h | P. falciparum luciferase growth in erythrocytes, 48 h | Potency, µM (highest dose often 28.7 µM), for inactives: top-dose activity change, negative = inhibition, hits mostly inhibitors | 5.9% of 310,000 active
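Read-out is firefly luciferase luminescence from an integrated reporter in P. falciparum, so falling signal marks reduced parasite growth. Infected erythrocytes were at 2% hematocrit and 0.1% parasitemia (final) in Albumax-supplemented RPMI 1640.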
VACV Venus inh: vaccinia inhibition (Venus reporter) | Vaccinia virus Venus reporter expression, fluorescence | Potency, µM (series often up to 36.5 µM), inactives show at the top dose activity change, negative = inhibition, hits mostly inhibitors | 0.46% of 330,000 active; calls by dose curve; tested in A549 cells; also: nearly all actives have a fitted effect of over 30% in size
AMA1 RON2 block: AMA1-RON2 (P. falciparum) interaction inhibition; AlphaScreen AMA1-biotinylated RON2 peptide binding; 0.2% of 360,000 active; AID 720542; Potency, µM (series often up to 58.2 µM), without a hit: at the top dose activity change, negative = inhibition, actives largely listed as inhibitors;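 also: 0% = vehicle wells and -100% = peptide control; nearly all actives have a fitted effect of over 45% in size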
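AMA1 (3D7) with his tag at 25 nM final met compounds first, then biotinylated RON2 peptide at 25 nM; detection used donor plus acceptor beads, 10 µg/mL apiece, read by AlphaScreen after 30 min at room temperature.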
Vaccinia mCherry: vaccinia inhibition (mCherry reporter); 0.63% of 310,000 active; Potency, µM (titrated, usually from 36.5 µM), for inactives: at the highest dose activity change, negative = inhibition, most hits filed as inhibitors; Vaccinia virus mCherry reporter infection, fluorescence; AID 720579; calls by dose curve; tested in A549 cells; also: nearly all actives have a fitted effect of over 35% in size
Pf growth 96h: P. falciparum growth inhibition at 96 hours; P. falciparum luciferase reporter growth, 96 h; Potency, µM (series often up to 28.7 µM), without a hit: at the highest dose activity change, negative = inhibition, actives largely listed as inhibitors; 6.9% of 320,000 active; AID 504834
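Compounds incubated with erythrocytes infected by luciferase-expressing P. falciparum (2% hematocrit, 0.05% parasitemia final) for 96 hours, 37 C in 5% CO2. Growth inhibition scored as decreased luciferase luminescence.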
The depositor's hits bear a star; i = inactive; ? = inconclusive; . = no result shown; [ ] = another dose, or the depositor's remark. Shown are actives, neighbours in structure and some others; about 8.7% of the full set was active somewhere. Unless noted, calls follow the shape of the dose curve; as a rule, active = well fitted curve in the direction sought with a large enough effect; inconclusive = small, poorly fitted or top-dose-only effect, or another doubt; inactive = no such curve, though single readings can be large; an effect the other way counts as inactive or inconclusive. Unless noted, % is scaled to controls: 0 for no effect and ±100 for the full control effect; potency is read from the fitted curve at half-maximal effect.

SMILES	Pf growth 48h	VACV Venus inh	AMA1 RON2 block	Vaccinia mCherry	Pf growth 96h
COc1cccc(C2C(C(=O)Nc3ccccc3)=C(C)N=c3s/c(=C/c4ccc(OCC(=O)O)cc4)c(=O)n32)c1 (stereo not drawn)	7.4µM*	-6%	2%	i	1.2µM*
Cc1onc(-c2c(Cl)cccc2Cl)c1C(=O)N1CCOCC1	-4%	-26%	-5%	-26%	19%
COc1ccc(CCC(=O)NNC(=O)c2cccs2)cc1	-11%	.	14%	.	-2%
NC(=O)C1CCN(C2CC(=O)N(Cc3ccc(N4CCCC4=O)cc3)C2=O)CC1 (stereo not drawn)	5%	-1%	17%	-14%	.
CS(=O)(=O)N(CC(=O)N1CCCC1)c1cc(Cl)c(Cl)cc1Cl	.	-11%	-3%	-9%	9.3µM*
Cc1cccc(N(C)S(=O)(=O)c2cc3[nH]c(=O)c(=O)[nH]c3cc2C)c1	.	-3%	.	2%	.
O=C(Nc1ccc(NC(=O)c2cccs2)cc1)c1ccc(Br)o1	.	-11%	-14%	.	31%
CCc1nc(Nc2ccccc2)c2nnn(Cc3ccccc3)c2n1	37%	.	5%	.	10µM*
NCC12CC3CC(C1)CC(c1ccc(Cl)cc1)(C3)C2	?	13µM*	3%	?	18%
CN(C)c1ccc(CN(CC2CCCO2)C(=O)COc2ccccc2Cl)cc1 (stereo not drawn)	.	-14%	.	-9%	.
Cn1c(=O)c2ncn(CC(=O)N=Nc3c(O)[nH]c4ccccc34)c2n(C)c1=O	12µM*	.	.	.	34%[1.15 µM]
CCn1c(N2CCN(CC(=O)c3c[nH]c4ccccc34)CC2)nc2c1c(=O)[nH]c(=O)n2C	?	-7%	4%	-21%	3%
Cc1ccn2cc(C(=O)Nc3ccc4c(c3)OCCO4)nc2c1	173%	-5%	32%	-2%	-41%
CCOc1ccc(NC(=O)CN2CCCC2c2cccs2)cc1S(=O)(=O)N1CCCC1 (stereo not drawn)	12µM*	.	-9%	.	15µM*
C(=C\c1ccnc2ccccc12)/c1ccccc1	.	-19%	.	-23%	.
Cc1ccc(Cl)cc1NCc1nnc2n1CCCCC2	.	1%	.	6%	.
Cc1ccc(C)c(OCCCCCn2ccnc2)c1	15µM*	-20%	-6%	-20%	12µM*
COc1ccc(S(=O)(=O)CCC(=O)NCCc2cccc(C)c2)cc1	.	.	1%	.	?
Cc1ccccc1CSc1cn(CCNC(=O)c2cccs2)c2ccccc12	.	-23%	.	-24%	.
Cc1onc(-c2ccccc2)c1CNC(=O)C1COc2ccccc2O1 (stereo not drawn)	13µM*	1%	8%	i	?
CSCc1c(C(=O)N2CCCc3ccccc32)oc2ccccc12	12µM*	-15%	?	i	-53%
CCc1ccccc1Nc1nn2c(=O)c3ccc(C(=O)NC(C)C)cc3nc2s1	.	-19%	.	-16%	.
CCc1nn(CC(=O)NCCc2ccc(OC)cc2OC)c(=O)c2cc3c(OC)cccc3n12	.	-8%	.	-2%	.
CCc1ccc(NC(=O)CSc2nnc(-c3ccccc3)n2C)cc1	.	-16%	.	-14%	.
CS(=O)(=O)c1cccc(-c2nnc(NC(=O)c3ccc(S(=O)(=O)N4CCCC4)cc3)o2)c1	?	-7%	71%	i	13µM*
SMILES	Pf growth 48h	VACV Venus inh	AMA1 RON2 block	Vaccinia mCherry	Pf growth 96h
CCOc1ccccc1-c1nnc(SCc2ccc(Cl)cc2)o1	.	-4%	.	-4%	.
O=C(O)C(Cc1ccccc1)N1C(=O)/C(=C/c2cccs2)SC1=S (stereo not drawn)	4%	6%	12%	-11%	10µM*
Fc1ccccc1CNc1nc(-c2cccnc2)nc2ccccc12	12µM*	0%	5%	-5%	5.2µM*
C=CCC(C#N)(c1ccc(OC)c(OC)c1)c1cnccn1 (stereo not drawn)	13µM*	0%	2%	i	?
COc1cc(C(=O)NCC(c2ccc(F)cc2)N2CCOCC2)ccc1OCc1ccccc1Cl (stereo not drawn)	5.2µM*	-12%	-3%	-18%	9.3µM*
O=C(NC1CCCC1)c1cnn2c(C(F)(F)F)cc(-c3ccco3)nc12	?	-27%	2%	?	.
COc1cc(NC(=O)COC(=O)/C=C/c2ccc(Cl)cc2Cl)cc(OC)c1	6%	-8%	12%[11.6 µM]	-16%	0%
Cc1ccc2nc(N(CCCN(C)C)C(=O)c3ccc(S(=O)(=O)N4CCCCCC4)cc3)sc2c1	13µM*	?	-10%	-27%	?
COc1ccc(CNC[C@@H](CCCCN(C)Cc2ccc(OC)cc2)N2C[C@H](c3ccccc3)N(CCc3ccc(Cl)c(Cl)c3)C(=O)C2=O)cc1	1.7µM*	22µM*	-6%	?	2.3µM*
CC(C)(C)C(O)C(Oc1ccc(Cl)cc1)n1cncn1 (stereo not drawn)	?	-7%	0%	-14%	-12%
CC1Oc2ccccc2C=C1/C=N/NC(=O)c1ccccc1O (stereo not drawn)	3.7µM*	-13%	94%	-28%	?
CCN1CC2=C(OC(N)=C(C#N)C2c2cccs2)/C(=C\c2cccs2)C1 (stereo not drawn)	.	-10%	-4%	-4%	9.3µM*
Clc1ccc(-n2cccc2CN2CCOc3ccc(CN4CCOCC4)cc3C2)nc1	.	-14%	.	i	.
CCOc1cccc(C2C=C(c3ccc4c(c3)OCO4)NC(c3ccccc3Cl)N2)c1O (stereo not drawn)	.	-7%	.	-1%	.
Cc1cccn2c(=O)c(C(=O)N3CCN(c4ccc(Cl)cc4)CC3)cnc12	.	-9%	.	-16%	.
Cc1nc2ccccc2c(=O)n1NC(=O)c1ccc(F)cc1Cl	7%	0%	-1%	i	9.3µM*
Cc1nnsc1C(=O)N1CCCC(N2CCN(c3cccc(C(F)(F)F)c3)CC2)C1 (stereo not drawn)	13µM*	.	-4%	.	?
COc1cc(NC(=S)Nc2cccc(Cl)c2Cl)c(OC)cc1Cl	?	7%	45%	-8%[1.46 µM]	2.9µM*
C[N+]1(CCC(=O)c2ccccc2)CCCCC1	?	3%	15%	-3%	?
Cc1csc(C(C)NC(=O)c2ccc(OC3CCN(CCc4ccccc4)CC3)cc2)n1 (stereo not drawn)	10µM*	.	0%	.	9%
Cc1ccc2nc(-c3ccccn3)c(NC3CCCC3)n2c1	-1%	-28%	?	13µM*	41%
C=CCn1c(SC(C)C(=O)c2c(N)n(C)c(=O)n(C)c2=O)nnc1-c1ccoc1C (stereo not drawn)	12µM*	.	-6%	.	8.3µM*
CCC(=O)N1CCc2cc(OC)c(OC)cc2C1COc1ccccc1OC (stereo not drawn)	?	-12%	-19%	-11%	-8%
Cc1cccc(-n2c(SCC(=O)N3CC(=O)Nc4ccccc43)nc3ccccc3c2=O)c1C	?	-28%	-19%	-10%	3.7µM*
COc1ccc(C(=O)Nc2cccc(-c3cn4ccsc4n3)c2)c(OC)c1	.	-8%	.	-14%	.
Nc1nonc1C(=O)NCCNS(=O)(=O)c1ccc(F)cc1	15%	-11%	-1%	-11%	2.9µM*
CCOc1ccc2nc(N(Cc3cccnc3)C(=O)c3ccco3)sc2c1	.	-6%	.	i	.
